About 83,000 compounds went through this panel and 20% of them were active in at least one assay; those are over-represented in the sample as a whole.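 A percent growth of 40 corresponds to 60% growth inhibition; 0 means no net growth; -100 means all cells died. Active threshold: below 10.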 Activity calls are given as the source filed them.
How the values were obtained:
Experiment in all cases: NCI-60 one-dose screen, 48 h (100 = growth as untreated, 0 = no growth, -100 = all killed)
Settings in all cases: 10 µM unless noted
[1] = test system: NCI-H23 lung
[2] = test system: NCI-H226 lung
[3] = test system: NCI-H322M lung
[4] = test system: HOP-62 NSCLC
[5] = test system: NCI-H460 lung
[6] = test system: HOP-92 NSCLC
[7] = test system: NCI-H522 lung
[8] = test system: A549/ATCC NSCLC
[9] = test system: 786-0 renal
[10] = test system: COLO 205 colon

Measured: growth

CC(=O)/C(=C\c1c(-c2ccccc2)[nH]c2ccccc12)S(C)(=O)=O
active: [5] 4.15%
inactive: [1] 33.7% | [2] 69.1% | [3] 58.2% | [4] 50.5% | [6] 42% | [7] 29.6% | [8] 42.8% | [9] 22.8% | [10] 21.2%

O=C(C[C@]1(O)C(=O)Nc2ccccc21)c1cccc(C(F)(F)F)c1
inactive: [1] 92.5% | [2] 86.3% | [3] 84.4% | [4] 78.8% | [5] 97.4% | [6] 77.3% | [7] 87.1% | [8] 99.2% | [9] 95.7% | [10] 89.5%

C=C(C)[C@@H]1CC[C@]2(C(=O)O)CC[C@]3(C)[C@H](CC[C@@H]4[C@@]5(C)CCC(NC(=O)c6cccc(OC(C)=O)c6OC(C)=O)C(C)(C)[C@@H]5CC[C@]43C)[C@@H]12 (stereo not given in full)
active: [1] 1.89% | [2] -17.4% | [3] 8.78% | [4] -14.6% | [5] -39.4% | [6] -11% | [7] -11.4% | [8] -6.31% | [9] -3.81% | [10] -11.3%

CC(=O)Oc1ccc(N2C(=O)C(Cl)=C(Nc3cccc(C(F)(F)F)c3)C2=O)cc1
inactive: [1] 100% | [2] 92.1% | [3] 98.6% | [4] 96.9% | [5] 102% | [6] 99.7% | [7] 86% | [8] 93.9% | [9] 95.7% | [10] 93.4%

CCOC(=O)C1=C(C)NC(=O)NC1c1c(Cl)n(CCCl)c2ccccc12 (stereo not given)
inactive: [1] 92.5% | [2] 92% | [3] 92.6% | [4] 90.8% | [5] 98.9% | [6] 42.9% | [7] 90% | [8] 95.4% | [9] 92.9% | [10] 117%

COc1ccc(-c2ccc(-c3ccc(C(=N)N)cc3)s2)cc1Cl
active: [3] -35.5% | [5] -66.4% | [7] -36.1% | [8] -48.2% | [9] -83.1% | [10] -36.1%
inactive: [1] 61.4% | [2] 92.8% | [4] 34.5% | [6] 75.8%

CCOC(=O)c1cc2c(n1C)-c1nc(NC(C)=O)sc1CCC2
inactive: [1] 76.1% | [2] 69.1% | [3] 76.2% | [4] 74.6% | [5] 95.5% | [6] 48.4% | [7] 60.9% | [8] 64.8% | [9] 84.6% | [10] 96.4%

CCN1C(=S)N(c2ccccc2)C2C1NN=c1s/c(=C3\C(=O)N(C(C)C)c4ccccc43)c(=O)n12 (stereo not given)
inactive: [1] 75.4% | [2] 66.7% | [3] 82.8% | [4] 73.4% | [5] 47.8% | [6] 100% | [7] 78.6% | [8] 57.8% | [9] 93.7% | [10] 89.4%

O=C1C(Cl)=C(Nc2ccc(S(=O)(=O)N3CCOCC3)cc2)C(=O)c2ccccc21
inactive: [1] 83.5% | [2] 84.5% | [3] 99.8% | [4] 86.3% | [5] 94.9% | [6] 25.7% | [7] 21% | [8] 80.8% | [9] 71% | [10] 104%

Cn1cc(-c2csc(-c3cn(C(=O)OC(C)(C)C)c4ccc(Br)cc34)n2)c2ccnc(Cl)c21
inactive: [1] 81.7% | [2] 73.3% | [3] 85.3% | [4] 68.5% | [5] 68.7% | [6] 58.8% | [7] 66.7% | [8] 70.3% | [9] 74.7% | [10] 90.9%

O=C1Nc2ccc(C(=O)O)cc2/C1=N/c1nnc(Sc2ccccc2)s1
inactive: [1] 104% | [2] 98.5% | [3] 116% | [4] 95% | [5] 107% | [6] 102% | [7] 94.3% | [8] 99.9% | [9] 102% | [10] 124%

O=c1c2cnn(-c3ccccc3)c2n2c(CN3CCOCC3)nnc2n1-c1ccccc1
inactive: [1] 108% | [2] 104% | [3] 108% | [4] 78.1% | [5] 102% | [6] 81.3% | [7] 41.2% | [8] 76.9% | [9] 92.6% | [10] 96.5%

CCc1ncnc2c1ccn2C(C)c1ccc(OC)c(F)c1 (stereo not given)
inactive: [1] 38.9% | [2] 77.2% | [3] 79.7% | [4] 41.3% | [5] 30.8% | [6] 43.2% | [7] 43.3% | [8] 41.1% | [9] 74.9% | [10] 26.3%

NC(=O)c1cc(I)ccc1NC(=O)/C=C/c1ccccc1
active: [1] 9.27% | [4] -35.5% | [5] 1.75% | [6] 0.535% | [7] -18.7%
inactive: [2] 56.8% | [3] 33.8% | [8] 33.7% | [9] 26% | [10] 15.3%

C#COc1cccc(Nc2c(C#N)cnc3ncc(NC(=O)CCl)cc23)c1
active: [7] -69.4% [6.25 µM] | [9] -23.4% [6.25 µM]
inactive: [1] 59.6% [6.25 µM] | [2] 57.2% [6.25 µM] | [3] 53.1% [6.25 µM] | [4] 32.8% [6.25 µM] | [5] 11.8% [6.25 µM] | [6] 54.5% [6.25 µM] | [8] 31.2% [6.25 µM] | [10] 17.5% [6.25 µM]

COC1=CC(c2ccc[nH]2)=N/C1=C\c1[nH]c(C)c(CC(=O)OCc2ccccc2)c1CCC(=O)OCc1ccccc1
active: [1] -12.6% | [2] -12.8% | [4] -22.2% | [6] -26.1% | [7] -48.5% | [8] 5.29% | [9] -56.2% | [10] -45.6%
inactive: [3] 34.7% | [5] 12.2%

CC(C)=CCCC(C)c1ccc(C)c2c1OCN(CCCCCO)C2 (stereo not given)
active: [7] -1.75%
inactive: [1] 91.3% | [2] 98.4% | [3] 102% | [4] 92.5% | [5] 81.1% | [6] 27.7% | [8] 82.5% | [9] 69.5% | [10] 90%

O=C1C(=O)N(Cc2ccc(-c3ccccc3)cc2)c2ccc(OC(F)(F)F)cc21
inactive: [1] 41.4% | [2] 73.6% | [3] 102% | [4] 37.5% | [5] 83.3% | [6] 60.8% | [7] 31.1% | [8] 92.9% | [9] 41.6% | [10] 82.7%

CCC(=C(c1ccc(OCCN2CCCCC2)cc1)c1ccc(OCCN2CCCCC2)cc1)c1ccc(Cl)cc1
active: [1] -81% | [2] -66.4% | [3] -99% | [4] -73.7% | [5] -80.5% | [6] -83.6% | [7] -69.7% | [8] -72.2% | [9] -88.8% | [10] -66.3%

CCN1CCN(C(=O)[C@]23CCC(C)(C)C[C@@H]2C2=CC[C@@H]4[C@@]5(C)CCC(=O)C(C)(C)[C@@H]5CC[C@@]4(C)[C@]2(C)CC3)CC1
inactive: [1] 64.9% | [2] 71% | [3] 81.2% | [4] 78.8% | [5] 25.5% | [6] 44.9% | [7] 44.7% | [8] 46.1% | [9] 50.5% | [10] 44.2%

O=S(=O)(NCCCNc1nccc(-c2c(-c3ccc(F)c(O)c3)nc3occn23)n1)c1ccc(Cl)cc1
inactive: [1] 70.7% | [2] 103% | [3] 85.3% | [4] 88.3% | [5] 62.3% | [6] 68.8% | [7] 63.1% | [8] 72.4% | [9] 106% | [10] 42.9%

CS(=O)(=O)Nc1cc(-c2ccc3ncnc(Nc4ccc5c(cnn5Cc5cccc(F)c5)c4)c3c2)cnc1Cl
active: [3] -5.63% | [4] 9.82% | [6] -20.1% | [7] -11% | [10] -20.2%
inactive: [1] 10.4% | [2] 20.8% | [5] 22.8% | [8] 23.6% | [9] 13.3%

Cc1cc(C)c2c(c1)N(C)c1ncnc(-n3cnc4cc(C)ccc43)c1CC2C (stereo not given)
inactive: [1] 37.9% | [2] 49.9% | [3] 48.5% | [4] 31.8% | [6] 38.3% | [8] 26.2% | [9] 22.8%
active: [5] 7.26% | [7] -0.316% | [10] 0.292%

COc1ccc(/C=C/C(=O)c2ccc(Nc3ccnc4cc(Cl)ccc34)cc2)cc1
inactive: [1] 76.2% | [2] 123% | [3] 131% | [4] 72.3% | [5] 101% | [6] 37.9% | [7] 73.3% | [8] 103% | [9] 72.8% | [10] 117%

COC(=O)C1Cc2ccccc2CN1C(=O)c1ccc2c(c1)Cc1ccccc1-2 (stereo not given)
inactive: [1] 35.9% [50 µM] | [2] 45.3% [50 µM] | [3] 68.2% [50 µM] | [4] 76.6% [50 µM] | [5] 34.4% [50 µM] | [6] 48.5% [50 µM] | [7] 18.5% [50 µM] | [8] 27.3% [50 µM] | [9] 54% [50 µM] | [10] 32.2% [50 µM]

C=C1C(=O)O[C@H]2[C@H]1CC/C(Cn1cc(-c3ccccc3)nn1)=C\CC[C@@]1(C)O[C@@H]21
active: [1] -23.6% | [2] -25.8% | [6] -69.9% | [7] -62% | [9] -78% | [10] -65.3%
inactive: [3] 89.2% | [4] 79.3% | [5] 51.8% | [8] 33.8%

From PubChem BioAssay (NCI)
